Results on 9 compounds are retold here after PubChem BioAssay.

The structures appear in SMILES notation. For part of these data: Measured potencies and affinities stand elsewhere. The source made the active and inactive calls.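 Rule for the calls, unless noted: active = primary screen hit whose fluorescence ratio, in both repeats, exceeds the weak agonist control mean by 3 SD; inactive = the rest.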

In test [1] the test system is TRPC4 beta (transient receptor potential cation channel C4), mouse. The experiment in a line: activators of mouse TRPC4 channel, confirmation, cell-based, Fluo4 calcium, HEK293 TRPC4beta/mu-opioid, duplicates, 10 µM (AID 2426;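 active = fluorescence ratio normalized to control raised more than 50% in primary screen plus both repeat runs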;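 for activation: percent rise of integrated ratio over buffer wells lacking compound which define 0%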). The settings on record: Fluo4 calcium fluorescence, at 10 µM; hits give high values.
The subject of test [2] is transient receptor potential cation channel C4 beta (TRPC4), mouse. Briefly: activators of mouse TRPC4 channel, confirmation, cell-based, second round, Fluo4, HEK293 TRPC4beta/mu-opioid, 1 µM (AID 2461;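 active = primary screen active and over 50% activation in each of two duplicate runs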). The settings on record: Fluo4 calcium fluorescence, at 1 µM; hits give high values.
For test [3], the system named is TRPC4 (transient receptor potential cation channel C4 beta), mouse. The experiment in a line: positive allosteric modulators of mouse TRPC4, confirmation, cell-based, second round, Fluo-4, HEK293 TRPC4beta/mu-opioid, 1 µM (AID 2554). As to conditions: DAMGO EC20, Fluo-4 calcium flux, at 1 µM; hits give high values. (A change in cytosolic calcium serves as a functional read-out for many receptors and channels.)

Test [4] relates to TRPC4 beta (transient receptor potential cation channel C4), mouse. Briefly: positive allosteric modulators of mouse TRPC4, confirmation, cell-based, Fluo-4, HEK293 TRPC4beta/mu-opioid (AID 2555;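 active = primary screen hit whose calcium fluorescence ratio, in both repeats, exceeds the weak agonist control mean by 3 SD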). The settings on record: DAMGO EC20, Fluo-4 calcium flux, at 10 µM; hits give high values.
Test [5] concerns the target Short transient receptor potential channel 4 (Mus musculus) (UniProt Q9QUQ5). The experiment in a line: inhibitors of mouse TRPC4 channel, confirmation, cell-based, Fluo4, HEK293 TRPC4beta/mu-opioid (AID 2636;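 active = calcium signal cut by more than 3 SD below the full-agonist control yet still positive, in both repeats and the earlier primary screen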). The settings on record: DAMGO, Fluo4 calcium flux, at 10 µM; hits give high values.
The target is the same in test [6]. Briefly: inhibitors of mouse TRPC4 channel, confirmation, cell-based, second round, Fluo4, HEK293 TRPC4beta/mu-opioid, 1 µM (AID 2637;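 active = calcium signal ratio cut to more than 3 SD under the fully stimulated control mean yet still positive, in both repeats and the primary screen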). The settings on record: Fluo4 calcium flux, DAMGO, at 1 µM; hits give high values.
For test [7] the target is unchanged. Briefly: mouse TRPC4 channel activators, dose response, cell-based, HEK293 TRPC4/mu-opioid, Fluo-4 calcium (AID 434937;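 active = primary screen activator hit with a dose response curve and TRPC4 channel activation at any tested dose; inactive = no activation, no dose response, or not a primary hit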).
The target is the same in test [8]. The experiment in a line: TRPC4 positive allosteric modulators, dose response, cell-based, HEK293 TRPC4/mu-opioid, Fluo-4 calcium, EC20 DAMGO (AID 434941;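 active = earlier screen potentiator hit that boosts the TRPC4 ion channel at some dose, with a dose response; inactive = no potentiation, no dose response, or not a prior hit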;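 note: calcium entry triggered by an EC20 dose of DAMGO at the co-expressed mu-opioid receptor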).
Test [9] shares this target. Briefly: mouse TRPC4 channel inhibitors, dose response, cell-based, HEK293 TRPC4/mu-opioid, Fluo-4 calcium (AID 434942;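 active = primary screen inhibitor hit that blocks the TRPC4 channel at some tested dose, yielding a dose curve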).
For test [10], the target named is Short transient receptor potential channel 6 (Mus musculus) (UniProt Q61143). Briefly: inhibition of mouse TRPC6 channel, confirmation, selectivity assay for TRPC4 inhibitor project, cell-based, HEK293, membrane potential dye, duplicate (AID 434948;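 active = active in primary screen and both duplicates, each dropping signal beyond three positive-control SD with fluorescence still positive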). The settings on record: HEK293 TRPC6, membrane potential dye fluorescence, at 10 µM, stimulated with maximal-effect acetylcholine; hits give high values.

The target is the same in test [11]. The experiment in a line: activation of mouse TRPC6 channel, confirmation, selectivity assay for TRPC4 activator project, cell-based, HEK293, membrane potential dye, duplicate (AID 434950;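 active = membrane potential signal rise above negative control mean plus 3 SD in both duplicates, also active in the earlier TRPC4 screen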). The settings on record: HEK293 TRPC6, membrane potential fluorescence, at 10 µM; hits give high values.
For test [12] the target is unchanged. The experiment in a line: TRPC6 potentiation by TRPC4 potentiator hits, confirmation, selectivity assay for TRPC4 potentiator project, HEK293 cells, membrane potential dye, duplicate (AID 434952;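 active = compound raising the membrane signal above positive-control mean plus 3 SD in both repeats, and a primary screen hit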). As to conditions: HEK293 TRPC6, membrane potential dye fluorescence, at 10 µM, maximal acetylcholine added after compound; hits give high values.
In test [13] the target is Short transient receptor potential channel 4 (Mus musculus) (UniProt Q9QUQ5). Briefly: calcium flux activators in TRPC4/5HT1a cells, counter-screen for TRPC4 activator project, cell-based, second counter screen, HEK293 TRPC4/5HT1a, Fluo-4 (AID 434977;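 active = calcium signal rise above buffer-control mean plus 5 SD in both duplicates, and also a hit in the primary screen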). The settings on record: Fluo-4 calcium flux, at 10 µM; hits give high values.
A short description of test [14]: calcium flux inhibitors in TRPC4/5HT1a cells, confirmation, counter-screen for TRPC4 inhibitor project, cell-based, second counter screen, HEK293 TRPC4/5HT1a, Fluo-4 (AID 434978;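 active = primary screen active whose calcium signal fell more than 3 SD beyond the full-serotonin control mean in both duplicate plates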;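 for outcome: serotonin given first at submaximal then at maximal dose after compound preincubation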). As to conditions: Fluo-4 calcium flux, at 10 µM, serotonin added to trigger calcium flux; hits give high values.
Test [15] deals with TRPC4 (mouse), co-expressed with 5HT1a in HEK293. The experiment in a line: calcium flux potentiators in TRPC4/5HT1a cells, confirmation, counter-screen for TRPC4 potentiator project, cell-based, second counter screen, HEK293 TRPC4/5HT1a, Fluo-4 (AID 434979;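 active = signal rise over 3 SD above mean of control wells given weak agonist, in both repeats and first screen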). The settings on record: Fluo-4 calcium flux, at 10 µM, serotonin added at its EC20 dose; hits give high values.
Test [16] in a line: calcium flux activation in mu-opioid HEK293 cells, confirmation, counter-screen for TRPC4 activator project, cell-based, HEK293 mu-opioid receptor line (AID 449723;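 active = hit in primary screen, with calcium signal over 5 SD above buffer well mean in both duplicates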;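 note: counter screen cells carry the mu-opioid receptor alone and lack TRPC4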). The settings on record: Fluo-4 calcium fluorescence, at 10 µM; hits give high values.
Test [17] is described as follows: calcium flux enhancement in mu-opioid HEK293 cells, confirmation, counter-screen for TRPC4 allosteric potentiator project, cell-based, HEK293 mu-opioid receptor line (AID 449724;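 active = calcium signal rise more than 3 SD above the low-dose agonist control mean, in both duplicate plates and the primary screen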;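 note: HEK293 cells carrying mu-opioid receptor only with no TRPC4 channel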). As to conditions: Fluo-4 calcium flux, at 10 µM, compound added before EC20 DAMGO stimulus; hits give high values.

By inhibition is commonly meant the share of the control response that was lost under treatment.

Sequence of Short transient receptor potential channel 4 (Mus musculus) (Q9QUQ5 whole entry, looked up): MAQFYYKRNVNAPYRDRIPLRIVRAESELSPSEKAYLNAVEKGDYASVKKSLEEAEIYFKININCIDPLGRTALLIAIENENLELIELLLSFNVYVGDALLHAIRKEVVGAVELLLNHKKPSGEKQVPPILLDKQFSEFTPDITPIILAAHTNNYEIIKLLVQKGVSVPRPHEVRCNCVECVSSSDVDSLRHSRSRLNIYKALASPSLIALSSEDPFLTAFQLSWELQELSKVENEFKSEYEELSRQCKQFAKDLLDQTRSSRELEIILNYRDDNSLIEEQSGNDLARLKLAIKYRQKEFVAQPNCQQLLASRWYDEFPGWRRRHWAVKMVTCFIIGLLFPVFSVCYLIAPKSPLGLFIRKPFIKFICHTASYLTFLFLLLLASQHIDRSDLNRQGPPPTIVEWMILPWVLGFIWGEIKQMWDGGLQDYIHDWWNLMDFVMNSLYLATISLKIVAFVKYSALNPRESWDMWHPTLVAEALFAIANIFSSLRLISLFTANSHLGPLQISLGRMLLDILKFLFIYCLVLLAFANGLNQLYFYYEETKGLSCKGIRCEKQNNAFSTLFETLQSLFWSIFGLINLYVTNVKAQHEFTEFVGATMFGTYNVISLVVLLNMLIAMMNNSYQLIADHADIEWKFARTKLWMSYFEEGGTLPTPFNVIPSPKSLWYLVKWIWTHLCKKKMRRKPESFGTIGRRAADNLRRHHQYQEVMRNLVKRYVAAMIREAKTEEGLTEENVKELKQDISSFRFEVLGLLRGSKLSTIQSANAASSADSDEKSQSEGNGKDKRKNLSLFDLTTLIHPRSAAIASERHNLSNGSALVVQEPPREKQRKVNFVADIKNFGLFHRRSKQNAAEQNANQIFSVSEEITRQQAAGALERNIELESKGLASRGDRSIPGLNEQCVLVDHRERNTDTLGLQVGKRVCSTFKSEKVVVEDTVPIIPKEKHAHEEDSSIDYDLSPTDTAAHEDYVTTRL
Sequence of Short transient receptor potential channel 6 (Mus musculus) (Q61143 whole entry, looked up): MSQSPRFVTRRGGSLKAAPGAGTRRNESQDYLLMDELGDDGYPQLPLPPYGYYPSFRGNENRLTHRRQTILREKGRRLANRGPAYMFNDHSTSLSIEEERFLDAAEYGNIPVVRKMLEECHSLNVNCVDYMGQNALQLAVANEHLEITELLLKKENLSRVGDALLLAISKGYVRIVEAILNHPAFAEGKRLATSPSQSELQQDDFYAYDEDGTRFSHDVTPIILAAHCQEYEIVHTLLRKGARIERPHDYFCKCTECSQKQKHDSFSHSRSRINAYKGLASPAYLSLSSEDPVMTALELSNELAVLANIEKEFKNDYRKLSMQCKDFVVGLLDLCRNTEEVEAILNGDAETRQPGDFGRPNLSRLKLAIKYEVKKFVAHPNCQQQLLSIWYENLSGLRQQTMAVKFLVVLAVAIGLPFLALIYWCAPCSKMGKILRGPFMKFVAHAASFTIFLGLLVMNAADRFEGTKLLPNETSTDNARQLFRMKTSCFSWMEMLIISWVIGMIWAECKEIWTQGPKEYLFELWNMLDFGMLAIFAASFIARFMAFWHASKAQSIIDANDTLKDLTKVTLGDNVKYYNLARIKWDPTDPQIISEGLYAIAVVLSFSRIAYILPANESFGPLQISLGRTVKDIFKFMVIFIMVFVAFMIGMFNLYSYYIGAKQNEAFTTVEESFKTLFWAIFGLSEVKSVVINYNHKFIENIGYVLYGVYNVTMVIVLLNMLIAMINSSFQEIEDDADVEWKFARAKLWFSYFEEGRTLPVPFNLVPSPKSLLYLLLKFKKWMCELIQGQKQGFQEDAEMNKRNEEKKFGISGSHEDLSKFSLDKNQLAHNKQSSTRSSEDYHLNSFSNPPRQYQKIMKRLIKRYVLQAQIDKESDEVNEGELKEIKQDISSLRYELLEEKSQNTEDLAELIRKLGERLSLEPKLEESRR

In the case of `CCCN1Cc2cccc(C(=O)N3CCN(c4cc(Cl)ccc4C)CC3)c2C1=O`, the outcome in test [1], in test [2], in test [3], in test [5], in test [6] and in test [7] was inactive. Further, the outcome in test [8], in [9], in test [10], in test [11], in test [12] and in [13] was inactive. Besides, the outcome in test [14], in [16] and in test [17] was inactive. Also, the potentiation in test [4] is 81% (active); in test [15] it was 49.8% (active).
Regarding `COc1ccc(-n2cc(CNCc3cccnc3)c(-c3cccc(F)c3)n2)cc1`, the activation in test [1] is 84% (active). Also, the result in [2], in test [3], in test [4], in test [5], in test [6] and in [7] was inactive. Further, the result in test [8], in [9], in test [10], in [11], in test [12] and in test [13] was inactive. The outcome in test [14], in test [15], in [16] and in test [17] was inactive.
Turning to `CC1CCCN(C2=C(NS(=O)(=O)c3ccc(Br)cc3)C(=O)c3ccccc3C2=O)C1` (stereo not drawn), the outcome in test [1], in test [2], in [3], in test [4], in [5] and in [6] was inactive. Besides, the result in test [7], in [8], in test [9], in test [10], in test [11] and in test [12] was inactive. Also, the result in test [13], in [14], in test [15], in test [16] and in [17] was inactive.
Take `Cc1ccc(C(C)C)c(OCCCCN2CCNCC2)c1`: the outcome in [1], in test [2], in test [4], in [5], in [6] and in test [7] was inactive. The outcome in [8], in [9], in test [10], in test [11], in test [12] and in test [13] was inactive. The outcome in test [14], in [16] and in test [17] was inactive. For the same compound, the potentiation in [3] was 11% (active); in test [15], 23.8% (active).
For `Cc1cc(NC(=O)CSCC(=O)Nc2ccc(Cl)c(C(F)(F)F)c2)no1`, the outcome in test [1], in [2], in test [3], in [4], in test [6] and in test [7] was inactive. Also, the outcome in [8], in [9], in test [10], in [11], in test [12] and in [13] was inactive. Besides, the outcome in [15], in test [16] and in test [17] was inactive. In addition, the inhibition in [5] was 71% (active); in test [14], 35.2% (active).
Turning to `CCN1CCN(c2ccc(S(=O)(=O)N3CCCCC3)cc2NC(=O)COc2cc(C)ccc2Cl)CC1`, the outcome in [1], in [2], in [3], in test [5], in test [6] and in test [7] was inactive. Besides, the outcome in test [8], in test [9], in test [10], in [11], in test [12] and in test [13] was inactive. Besides, the outcome in test [14], in test [16] and in [17] was inactive. The potentiation in [4] is 16% (active); in test [15], 17.8% (active).
For `O=C(NCCCN1CCOCC1)C1CCN(S(=O)(=O)c2c(Cl)cccc2Cl)CC1`, the result in test [1], in test [2], in test [3], in test [4], in test [5] and in [6] was inactive. The result in [7], in test [8], in test [9], in [10], in [11] and in test [12] was inactive. In addition, the outcome in test [13], in [14], in test [15], in [16] and in [17] was inactive.
Turning to `CC(=O)c1ccc(OCC(O)CN2CCN(S(=O)(=O)c3c(C)cc(C)cc3C)CC2)cc1` (stereo not drawn), the outcome in [1], in [2], in test [5], in [6], in test [7] and in [8] was inactive. Moreover, the outcome in [9], in test [10], in [11], in [12], in [13] and in [14] was inactive. Besides, the result in [16] and in [17] was inactive. For the same compound, the potentiation was 20% (active) in test [3], 23% (active) in [4] and 27.2% (active) in test [15].
As for `Cc1cccn2c(=O)c3cc(C(=O)N(C)C)n(C)c3nc12`, the outcome in [1], in test [2], in test [3], in test [5], in [6] and in test [7] was inactive. Further, the outcome in test [8], in test [9], in [10], in [11], in [12] and in test [13] was inactive. Moreover, the result in test [14], in [16] and in test [17] was inactive. Moreover, the potentiation in test [4] was 29% (active); in test [15] it was 37.3% (active).
